Of roughly 8,800 targets only a part is listed; those with a hit were picked by preference. About 0.5% of all pairs of compound and target were hits.
Assays:
Assay in all cases: log2 fold change, soluble protein after heating vs DMSO (PISA); higher = thermal stabilisation; K562 lysate, 10 uM; active = over 0.2 and 3.5 SD of the protein, either way, in both replicates (recomputed)
alvocidib = compound: CN1CC[C@H](c2c(O)cc(O)c3c(=O)cc(-c4ccccc4Cl)oc23)[C@H](O)C1 [alvocidib]
Method in brief: (§1)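 K562 pellets were dounce-homogenised in PBS pH 7.4 containing 1 mM MgCl2, and the crude extract, at 1 mg/mL protein, was exposed to 10 μM compound for 30 min. Aliquots were heated for 3 min across 48°C-58°C, pooled, brought to 0.5% NP-40 at 4°C and spun at 21,000xg for 90 min, with the supernatant taken as soluble protein. TMTpro 16plex LC-MS/MS with equalised channel sums quantified that protein. Values are log-two fold changes in thermal stability relative to solvent controls, taken from duplicates.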

Tubastatin A = compound: CN1CCc2c(c3ccccc3n2Cc2ccc(C(=O)NO)cc2)C1 [Tubastatin A]
Method in brief: as §1

[1] = compound: CNC(=O)C1=CC=CC=C1NC2=NC(=NC=C2Cl)NC3=C(C=C(C=C3)N4CCOCC4)OC
Method in brief: as §1

defactinib = compound: CNC(=O)c1ccc(Nc2ncc(C(F)(F)F)c(NCc3nccnc3N(C)S(C)(=O)=O)n2)cc1 [defactinib]
Method in brief: as §1

[2] = compound: CNc1nc(-c2ccc3c(N)n[nH]c3c2)cc(N2C[C@@H](C(=O)NC3CCCCC3)CC[C@H]2C)n1
Method in brief: as §1

encorafenib = compound: COC(=O)N[C@@H](C)CNc1nccc(-c2cn(C(C)C)nc2-c2cc(Cl)cc(NS(C)(=O)=O)c2F)n1 [encorafenib]
Method in brief: as §1

[3] = compound: COC(=O)[C@H](CCSC)NC(=O)C1=C(C=C(C=C1)NC[C@H](CS)N)C2=CC=CC=C2
Method in brief: as §1

alisertib = compound: COc1cc(Nc2ncc3c(n2)-c2ccc(Cl)cc2C(c2c(F)cccc2OC)=NC3)ccc1C(=O)O [alisertib]
Method in brief: as §1

[4] = compound: COc1cc2nc(-c3cc(F)ccc3O)nc(N[C@@H]3CNC[C@H]3C(C)(C)O)c2cc1OC
Method in brief: as §1

gefitinib = compound: COc1cc2ncnc(Nc3ccc(F)c(Cl)c3)c2cc1OCCCN1CCOCC1 [gefitinib]
Method in brief: as §1

lapatinib = compound: CS(=O)(=O)CCNCc1ccc(-c2ccc3ncnc(Nc4ccc(OCc5cccc(F)c5)c(Cl)c4)c3c2)o1 [lapatinib]
Method in brief: as §1

pictilisib = compound: CS(=O)(=O)N1CCN(Cc2cc3nc(-c4cccc5[nH]ncc45)nc(N4CCOCC4)c3s2)CC1 [pictilisib]
Method in brief: as §1

crizotinib = compound: C[C@@H](Oc1cc(-c2cnn(C3CCNCC3)c2)cnc1N)c1c(Cl)ccc(F)c1Cl [crizotinib]
Method in brief: as §1

[5] = compound: C[C@H](C1=CC=C(C=C1)C(=O)NC2=C3C=CNC3=NC=C2)N
Method in brief: as §1

duvelisib = compound: C[C@H](Nc1ncnc2nc[nH]c12)c1cc2cccc(Cl)c2c(=O)n1-c1ccccc1 [duvelisib]
Method in brief: as §1

gandotinib = compound: Cc1cc(Nc2cc(CN3CCOCC3)c3nc(C)c(Cc4ccc(Cl)cc4F)n3n2)n[nH]1 [gandotinib]
Method in brief: as §1

tozasertib = compound: Cc1cc(Nc2cc(N3CCN(C)CC3)nc(Sc3ccc(NC(=O)C4CC4)cc3)n2)n[nH]1 [tozasertib]
Method in brief: as §1

doramapimod = compound: Cc1ccc(-n2nc(C(C)(C)C)cc2NC(=O)Nc2ccc(OCCN3CCOCC3)c3ccccc23)cc1 [doramapimod]
Method in brief: as §1

bafetinib = compound: Cc1ccc(NC(=O)c2ccc(CN3CC[C@H](N(C)C)C3)c(C(F)(F)F)c2)cc1Nc1nccc(-c2cncnc2)n1 [bafetinib]
Method in brief: as §1

[6] = compound: Cc1cccc(CC(=O)N2CCc3c2ccc(-c2cn(C)c4ncnc(N)c24)c3F)n1
Method in brief: as §1

Measured: log2 fold change

MAP2K4 isoform 2 (UniProt P45985)
Sequence of UniProt P45985 (P45985 whole entry, looked up): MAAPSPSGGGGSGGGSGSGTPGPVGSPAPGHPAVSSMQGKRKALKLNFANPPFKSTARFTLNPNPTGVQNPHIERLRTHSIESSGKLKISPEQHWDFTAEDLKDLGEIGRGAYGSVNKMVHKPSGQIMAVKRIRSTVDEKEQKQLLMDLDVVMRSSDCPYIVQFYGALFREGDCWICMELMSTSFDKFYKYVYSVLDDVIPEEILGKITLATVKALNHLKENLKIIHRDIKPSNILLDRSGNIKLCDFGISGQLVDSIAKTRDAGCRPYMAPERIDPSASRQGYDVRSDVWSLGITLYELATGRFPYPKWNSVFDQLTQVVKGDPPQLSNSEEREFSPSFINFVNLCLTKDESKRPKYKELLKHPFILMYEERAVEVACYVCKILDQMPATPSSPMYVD
active: [5] 0.619
inactive: alvocidib 0.137 | Tubastatin A -0.08 | [1] 0.081 | defactinib 0.013 | [2] 0.061 | encorafenib 0.122 | [3] 0.087 | alisertib -0.069 | [4] -0.022 | gefitinib -0.032 | lapatinib -0.036 | pictilisib -0.077 | crizotinib -0.086 | duvelisib -0.012 | gandotinib -0.031 | tozasertib -0.087 | doramapimod -0.032 | bafetinib -0.05 | [6] -0.059

LARS2 (UniProt Q15031)
Sequence of UniProt Q15031 (Q15031 whole entry, looked up): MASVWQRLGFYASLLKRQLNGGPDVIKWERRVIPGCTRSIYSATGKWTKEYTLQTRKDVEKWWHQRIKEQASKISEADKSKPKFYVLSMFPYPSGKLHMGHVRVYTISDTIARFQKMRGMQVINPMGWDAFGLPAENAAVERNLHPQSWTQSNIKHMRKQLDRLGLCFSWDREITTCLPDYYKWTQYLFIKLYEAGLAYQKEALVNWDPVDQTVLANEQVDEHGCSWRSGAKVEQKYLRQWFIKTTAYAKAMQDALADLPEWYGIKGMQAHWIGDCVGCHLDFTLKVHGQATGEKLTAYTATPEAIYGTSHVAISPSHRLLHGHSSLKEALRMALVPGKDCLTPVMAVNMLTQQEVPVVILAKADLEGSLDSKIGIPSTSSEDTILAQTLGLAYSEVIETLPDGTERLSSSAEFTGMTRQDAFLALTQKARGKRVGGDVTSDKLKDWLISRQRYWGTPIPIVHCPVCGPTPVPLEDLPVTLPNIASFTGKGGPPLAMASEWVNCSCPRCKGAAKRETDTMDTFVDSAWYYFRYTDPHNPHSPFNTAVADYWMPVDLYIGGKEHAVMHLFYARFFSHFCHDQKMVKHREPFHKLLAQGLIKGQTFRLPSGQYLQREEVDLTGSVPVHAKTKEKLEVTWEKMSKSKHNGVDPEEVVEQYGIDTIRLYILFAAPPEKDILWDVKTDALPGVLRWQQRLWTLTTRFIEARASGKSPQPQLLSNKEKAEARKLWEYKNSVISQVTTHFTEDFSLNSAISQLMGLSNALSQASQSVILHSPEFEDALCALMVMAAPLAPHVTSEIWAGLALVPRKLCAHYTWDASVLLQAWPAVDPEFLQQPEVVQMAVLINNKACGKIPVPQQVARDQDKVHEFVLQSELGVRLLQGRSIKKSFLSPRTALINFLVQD
inactive: alvocidib 0.021 | Tubastatin A -0.06 | [1] -0.047 | defactinib 0.013 | [2] -0.088 | encorafenib 0.038 | [3] -0.115 | alisertib 0.051 | [4] 0.007 | gefitinib 0.012 | lapatinib -0.012 | pictilisib -0.073 | crizotinib -0.047 | [5] 0.014 | duvelisib -0.039 | gandotinib -0.2 | tozasertib 0.054 | doramapimod 0.012 | bafetinib -0.067 | [6] 0.044

LBR (UniProt Q14739)
Sequence of UniProt Q14739 (Q14739 whole entry, looked up): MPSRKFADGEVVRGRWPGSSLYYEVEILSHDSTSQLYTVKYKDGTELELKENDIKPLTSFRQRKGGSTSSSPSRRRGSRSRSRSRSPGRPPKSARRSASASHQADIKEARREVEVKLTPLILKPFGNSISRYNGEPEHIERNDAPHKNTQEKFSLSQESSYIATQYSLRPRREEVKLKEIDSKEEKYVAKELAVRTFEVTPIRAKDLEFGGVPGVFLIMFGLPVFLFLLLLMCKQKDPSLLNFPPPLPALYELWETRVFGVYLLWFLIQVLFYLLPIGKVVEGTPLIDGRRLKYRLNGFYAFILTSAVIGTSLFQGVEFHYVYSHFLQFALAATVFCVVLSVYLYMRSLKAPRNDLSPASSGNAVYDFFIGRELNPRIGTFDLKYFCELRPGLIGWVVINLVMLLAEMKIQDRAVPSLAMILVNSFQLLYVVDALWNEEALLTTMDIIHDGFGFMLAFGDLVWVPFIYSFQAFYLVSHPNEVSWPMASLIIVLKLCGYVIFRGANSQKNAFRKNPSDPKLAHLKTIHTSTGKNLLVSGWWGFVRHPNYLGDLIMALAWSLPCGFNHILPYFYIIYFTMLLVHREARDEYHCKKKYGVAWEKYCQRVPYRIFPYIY
active: gandotinib -0.285
inactive: alvocidib 0.072 | Tubastatin A 0.025 | [1] -0.063 | defactinib 0.04 | [2] -0.002 | encorafenib -0.021 | [3] 0.027 | alisertib 0.071 | [4] 0.001 | gefitinib -0.094 | lapatinib -0.071 | pictilisib -0.068 | crizotinib 0.063 | [5] 0.159 | duvelisib -0.039 | tozasertib -0.003 | doramapimod -0.06 | bafetinib -0.114 | [6] -0.096

MLST8 (UniProt Q9BVC4)
Sequence of UniProt Q9BVC4 (Q9BVC4 whole entry, looked up): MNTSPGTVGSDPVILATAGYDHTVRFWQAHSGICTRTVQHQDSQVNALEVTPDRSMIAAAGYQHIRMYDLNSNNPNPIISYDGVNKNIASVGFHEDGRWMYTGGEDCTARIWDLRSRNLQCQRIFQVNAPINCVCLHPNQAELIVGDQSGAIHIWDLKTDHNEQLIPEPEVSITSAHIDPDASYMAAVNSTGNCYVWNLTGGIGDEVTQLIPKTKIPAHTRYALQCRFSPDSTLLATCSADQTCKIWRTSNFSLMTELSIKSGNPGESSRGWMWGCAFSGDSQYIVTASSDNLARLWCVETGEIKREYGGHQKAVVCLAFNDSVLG
inactive: alvocidib 0.009 | Tubastatin A -0.072 | [1] -0.059 | defactinib -0.023 | [2] -0.059 | encorafenib -0.012 | [3] 0.038 | alisertib -0.016 | [4] -0.01 | gefitinib -0.004 | lapatinib -0.028 | pictilisib -0.073 | crizotinib 0.004 | [5] -0.034 | duvelisib -0.028 | gandotinib -0.055 | tozasertib 0.078 | doramapimod 0.08 | bafetinib -0.026 | [6] 0.032

LARP4B (UniProt Q92615)
Sequence of UniProt Q92615 (Q92615 whole entry, looked up): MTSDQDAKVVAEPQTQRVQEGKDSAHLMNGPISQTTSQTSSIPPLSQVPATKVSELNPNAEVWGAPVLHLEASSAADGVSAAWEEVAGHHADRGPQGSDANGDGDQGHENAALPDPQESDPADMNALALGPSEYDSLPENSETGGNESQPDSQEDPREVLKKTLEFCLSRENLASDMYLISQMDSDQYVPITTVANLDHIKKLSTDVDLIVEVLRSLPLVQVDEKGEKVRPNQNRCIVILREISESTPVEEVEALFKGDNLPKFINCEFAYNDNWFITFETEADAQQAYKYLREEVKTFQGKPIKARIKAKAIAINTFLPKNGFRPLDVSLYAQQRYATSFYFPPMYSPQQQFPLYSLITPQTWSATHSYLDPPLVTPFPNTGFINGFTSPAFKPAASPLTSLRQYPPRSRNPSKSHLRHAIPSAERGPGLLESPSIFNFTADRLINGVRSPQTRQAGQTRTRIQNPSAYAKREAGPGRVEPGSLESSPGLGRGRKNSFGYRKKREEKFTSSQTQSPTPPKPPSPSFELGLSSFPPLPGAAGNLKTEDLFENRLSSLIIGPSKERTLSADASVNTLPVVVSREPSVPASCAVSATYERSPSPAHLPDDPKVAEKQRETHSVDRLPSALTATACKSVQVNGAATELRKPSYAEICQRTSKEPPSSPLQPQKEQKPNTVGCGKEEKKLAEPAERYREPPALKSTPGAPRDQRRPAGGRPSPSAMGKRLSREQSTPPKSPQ
inactive: alvocidib 0.001 | Tubastatin A -0.118 | [1] 0.005 | defactinib 0.023 | [2] -0.027 | encorafenib 0.024 | [3] 0.015 | alisertib 0.025 | [4] -0.013 | gefitinib -0.006 | lapatinib 0.01 | pictilisib 0.016 | crizotinib -0.019 | [5] -0.051 | duvelisib -0.033 | gandotinib 0.029 | tozasertib -0.009 | doramapimod -0.044 | bafetinib -0.047 | [6] 0.096

L3HYPDH (UniProt Q96EM0)
Sequence of UniProt Q96EM0 (Q96EM0 whole entry, looked up): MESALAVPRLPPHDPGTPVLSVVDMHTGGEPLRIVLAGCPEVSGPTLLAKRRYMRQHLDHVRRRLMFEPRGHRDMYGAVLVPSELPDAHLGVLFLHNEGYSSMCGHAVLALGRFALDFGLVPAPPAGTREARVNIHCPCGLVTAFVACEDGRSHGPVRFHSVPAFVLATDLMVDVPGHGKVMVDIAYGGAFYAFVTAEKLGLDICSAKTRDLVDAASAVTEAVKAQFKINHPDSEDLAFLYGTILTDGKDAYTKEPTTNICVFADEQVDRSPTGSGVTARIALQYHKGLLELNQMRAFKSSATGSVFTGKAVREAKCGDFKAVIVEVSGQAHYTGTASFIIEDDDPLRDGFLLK
inactive: alvocidib 0.023 | Tubastatin A -0.052 | [1] 0.005 | defactinib -0.012 | [2] 0.022 | encorafenib -0.017 | [3] 0.039 | alisertib -0.019 | [4] -0.005 | gefitinib -0.013 | lapatinib -0.019 | pictilisib -0.032 | crizotinib -0.028 | [5] -0.045 | duvelisib -0.014 | gandotinib 0.018 | tozasertib -0.002 | doramapimod 0.036 | bafetinib -0.018 | [6] -0.048

MRPL28 (UniProt Q13084)
inactive: alvocidib 0.261 | Tubastatin A -0.074 | [1] -0.11 | defactinib 0.039 | [2] 0.001 | encorafenib 0.026 | [3] -0.026 | alisertib 0.045 | [4] -0.02 | gefitinib 0.072 | lapatinib -0.046 | pictilisib 0.03 | crizotinib -0.08 | duvelisib 0.043 | gandotinib -0.246 | tozasertib 0.059 | doramapimod -0.012 | bafetinib -0.04 | [6] -0.228
active: [5] 0.482

MDM2 isoform 11 (UniProt Q00987)
Sequence of UniProt Q00987 (Q00987 whole entry, looked up): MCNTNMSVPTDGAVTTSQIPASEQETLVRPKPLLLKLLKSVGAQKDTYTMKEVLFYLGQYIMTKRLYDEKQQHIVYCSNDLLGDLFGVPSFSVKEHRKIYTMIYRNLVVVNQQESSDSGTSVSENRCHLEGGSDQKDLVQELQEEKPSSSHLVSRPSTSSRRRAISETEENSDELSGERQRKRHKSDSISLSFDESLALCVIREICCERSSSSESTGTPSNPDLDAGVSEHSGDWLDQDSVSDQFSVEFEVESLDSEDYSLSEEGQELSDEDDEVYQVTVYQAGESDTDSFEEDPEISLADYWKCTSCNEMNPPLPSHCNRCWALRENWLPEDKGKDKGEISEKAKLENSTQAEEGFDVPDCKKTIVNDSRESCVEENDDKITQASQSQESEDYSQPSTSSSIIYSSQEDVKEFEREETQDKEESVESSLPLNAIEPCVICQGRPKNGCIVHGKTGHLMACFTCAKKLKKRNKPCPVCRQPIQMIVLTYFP
inactive: alvocidib -0.127 | Tubastatin A 0.15 | [1] 0.041 | defactinib 0.158 | pictilisib -0.003 | crizotinib 0.014 | [5] -0.004 | gandotinib 0.044 | doramapimod 0.009 | bafetinib 0.054 | [6] -0.158

MOCS3 (UniProt O95396)
Sequence of UniProt O95396 (O95396 whole entry, looked up): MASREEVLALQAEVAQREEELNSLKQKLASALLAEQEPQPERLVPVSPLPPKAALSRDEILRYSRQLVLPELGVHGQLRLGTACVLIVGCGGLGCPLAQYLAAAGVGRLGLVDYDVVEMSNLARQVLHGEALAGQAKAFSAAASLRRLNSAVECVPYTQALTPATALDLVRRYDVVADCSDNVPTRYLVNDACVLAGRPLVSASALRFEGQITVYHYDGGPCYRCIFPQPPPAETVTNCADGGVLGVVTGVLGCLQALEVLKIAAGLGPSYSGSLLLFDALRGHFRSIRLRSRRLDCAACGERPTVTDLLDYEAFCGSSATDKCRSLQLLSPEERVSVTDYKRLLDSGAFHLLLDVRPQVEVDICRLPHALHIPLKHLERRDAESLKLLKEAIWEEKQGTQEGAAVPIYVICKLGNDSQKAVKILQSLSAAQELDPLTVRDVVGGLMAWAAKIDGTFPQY
inactive: alvocidib -0.213 | Tubastatin A -0.082 | [1] 0.111 | defactinib -0.161 | [2] -0.008 | encorafenib 0.056 | [3] -0.094 | alisertib 0.031 | gefitinib -0.231 | pictilisib 0.004 | crizotinib -0.127 | [5] -0.176 | duvelisib 0.009 | gandotinib 0.227 | tozasertib 0.027 | doramapimod 0.072 | bafetinib -0.054 | [6] 0.348

Source: the supplement of paper PMC10849652
